# An excerpt weighted towards active compounds, which were near 1.2% of everything screened.
# NCOA3 inh: SRC3 coactivator transcriptional activity inhibitors, primary screen, cell-based, luminescence; HEK293 GAL4-SRC3 luciferase reporter; inhibition, % at 3.6 µM; hit rate 0.17% among 360,000;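 active = inhibition above a per-campaign cutoff, the mean of all compounds plus 3 SD, cut at about 60% in these data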;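 also: 0% = DMSO-treated cells and 100% = gossypol-treated cells at 36 µM; higher means less SRC3-driven luciferase light from the GAL4 reporter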
# SRC2 inh: inhibition of GAL4-SRC2 driven luciferase reporter, primary screen, SRC2 inhibitor project, cell-based, luminescence. AID 651957, 2012. HEK293 GAL4-SRC2 luciferase reporter. inhibition, % at 9 µM. hit rate 0.17% among 370,000. Nuclear receptor coactivator 2 (Homo sapiens), Q15596;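 active = inhibition above the mean inhibition of all tested compounds plus 3 SD, set per campaign, cut at about 52% in these data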;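 also: 0% = DMSO treated cells and 100% = cells given Gossypol at 36 µM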
# Target sequence (Q15596 whole entry, looked up, the tested form may be a part): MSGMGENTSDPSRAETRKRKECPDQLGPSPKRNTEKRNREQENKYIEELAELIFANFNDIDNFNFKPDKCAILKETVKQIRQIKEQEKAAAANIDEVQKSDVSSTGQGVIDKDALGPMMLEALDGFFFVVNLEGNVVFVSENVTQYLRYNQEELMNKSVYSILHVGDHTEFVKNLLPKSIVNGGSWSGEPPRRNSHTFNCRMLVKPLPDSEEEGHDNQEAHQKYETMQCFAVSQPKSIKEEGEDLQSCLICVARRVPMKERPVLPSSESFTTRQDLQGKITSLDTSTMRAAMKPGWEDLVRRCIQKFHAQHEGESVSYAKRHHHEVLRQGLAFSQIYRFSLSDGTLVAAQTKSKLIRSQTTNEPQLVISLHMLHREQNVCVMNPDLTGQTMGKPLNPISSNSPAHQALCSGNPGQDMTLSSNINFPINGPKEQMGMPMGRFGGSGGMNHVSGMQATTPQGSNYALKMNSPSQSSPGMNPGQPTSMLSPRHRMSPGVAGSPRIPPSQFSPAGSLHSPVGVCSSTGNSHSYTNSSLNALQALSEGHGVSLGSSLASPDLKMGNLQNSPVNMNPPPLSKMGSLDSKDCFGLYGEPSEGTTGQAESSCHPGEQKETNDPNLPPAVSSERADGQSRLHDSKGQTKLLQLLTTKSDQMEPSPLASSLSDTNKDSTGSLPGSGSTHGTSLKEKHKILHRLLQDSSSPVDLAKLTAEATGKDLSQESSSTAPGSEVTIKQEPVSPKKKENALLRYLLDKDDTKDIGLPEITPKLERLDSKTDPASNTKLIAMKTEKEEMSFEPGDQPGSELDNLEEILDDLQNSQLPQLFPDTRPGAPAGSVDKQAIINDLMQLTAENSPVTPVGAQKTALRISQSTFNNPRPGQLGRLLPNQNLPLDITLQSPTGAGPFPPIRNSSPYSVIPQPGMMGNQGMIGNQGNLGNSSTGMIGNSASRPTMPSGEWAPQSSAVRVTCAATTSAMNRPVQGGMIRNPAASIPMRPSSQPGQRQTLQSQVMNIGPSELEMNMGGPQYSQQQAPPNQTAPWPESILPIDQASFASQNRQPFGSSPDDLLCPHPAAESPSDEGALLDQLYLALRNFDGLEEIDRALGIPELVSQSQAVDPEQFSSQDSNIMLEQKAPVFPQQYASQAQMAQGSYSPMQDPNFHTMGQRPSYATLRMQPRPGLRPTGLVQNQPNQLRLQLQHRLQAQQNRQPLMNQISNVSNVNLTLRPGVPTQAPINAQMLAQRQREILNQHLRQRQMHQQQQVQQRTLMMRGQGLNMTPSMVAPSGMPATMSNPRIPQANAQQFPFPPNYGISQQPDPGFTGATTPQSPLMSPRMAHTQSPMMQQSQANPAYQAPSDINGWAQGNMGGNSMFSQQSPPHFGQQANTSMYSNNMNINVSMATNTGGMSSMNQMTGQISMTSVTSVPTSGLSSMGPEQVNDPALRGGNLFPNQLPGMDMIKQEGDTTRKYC
# NR5A2 inv ag: LRH-1 (NR5A2) inverse agonists, primary screen, cell-based, luminescence, HEK293T, StAR-luciferase reporter | LRH-1 transfected, 24 h | AID 602396, 2012 | inhibition, % at 3.6 µM | hit rate 0.13% among 360,000 | Nuclear receptor subfamily 5 group A member 2 (Homo sapiens), O00482;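 active = inhibition above the mean inhibition of all tested compounds plus 3 SD, cut at about 73% in these data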;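 also: 0% = DMSO wells and 100% = reporter-only cells lacking LRH-1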
# NCOA1 inh: SRC1 coactivator transcriptional activity inhibitors, primary screen, cell-based, luminescence; Nuclear receptor coactivator 1 (Homo sapiens), Q15788; HEK293 GAL4-SRC1 luciferase reporter; inhibition, % at 3.6 µM; hit rate 0.12% among 360,000;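 active = inhibition above the campaign mean plus 3 SD, with each screening campaign given its own cutoff, cut at about 60% in these data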;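 also: 0% = DMSO treated cells and 100% = gossypol at 36 µM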
# Gli-Sufu block: Gli-Sufu pathway antagonists, primary screen, luciferase luminescence, Sufu-KO-LIGHT cells, uHTS | Sufu-KO-LIGHT fibroblasts, Gli luciferase reporter luminescence | inhibition, % at 5 µM | hit rate 0.74% among 340,000;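 active = inhibition above about 55%, limit read from the data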;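 also: 0% = DMSO-treated cells and 100% = wells with medium but no cells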
# COUP-TFII inh: NR2F2 transcriptional activity inhibitors, primary screen, cell-based, luciferase reporter, HEK293T, luminescence. HEK293T NGFI-A luciferase reporter. inhibition, % at 8.6 µM. hit rate 0.7% among 370,000;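 active = inhibition above a per-plate cutoff, mean inhibition of test wells between control levels plus 3 SD, cut at about 38% in these data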;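 also: cells cotransfected with COUP-TFII expression vector driving the NGFI-A reporter; 0% = median of COUP-TF2 test wells and 100% = reporter-only cells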
# Gli antag conf: Gli-SUFU pathway antagonists, confirmation, single concentration, luciferase luminescence, Sufu-KO-LIGHT cells. shares compounds with Gli-Sufu block. Gli luciferase reporter. inhibition, % at 5 µM. hit rate 40% among 2,500;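 active = mean inhibition at 5 µM reaching about 45%, limit read from the data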;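 also: plate controls were DMSO-treated cells for no effect and wells lacking cells for full effect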
# Gli cytotox: cytotoxicity in Sufu-KO-LIGHT cells, confirmation, cytotoxicity control for Gli-SUFU antagonist project, cell-based, ATP luminescence, single concentration; shares compounds with Gli-Sufu block; AID 651994, 2013; cytotoxicity, % at 5 µM; hit rate 32% among 2,500;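 active = mean cytotoxicity at 5 µM above about 25%, limit read from the data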;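 also: cells exposed to compound overnight for roughly 16 to 18 hours; plate controls were DMSO wells with cells for no effect and medium without cells for full effect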
# Wnt3a counter: Wnt3a reporter signal inhibition, confirmation, counter-screen for Gli-SUFU antagonist project, Wnt-LIGHT cells, luminescence, single concentration. shares compounds with Gli-Sufu block. hit rate 20% among 2,500. Wnt3a-driven luciferase reporter. AID 651995, 2013. inhibition, % at 6.25 µM;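 active = mean inhibition above about 25%, limit read from the data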
# * hit, by the source's call; . = no result given.
SMILES,NCOA3 inh,SRC2 inh,NR5A2 inv ag,NCOA1 inh,Gli-Sufu block,COUP-TFII inh,Gli antag conf,Gli cytotox,Wnt3a counter
C#CCNC(=O)c1cc2cccnc2nc1N,.,-28.2,.,.,.,4.9,.,.,.
COc1ccc(C2(O)CN(c3ccc(C)cc3)C3=[N+]2CCCC3)cc1 (stereo not drawn),7.0,-15.6,6.3,12.5,53.6,-1.7,55.5*,33.0*,-0.3
O=C(c1ccc(F)cc1)C1CCN(C(=S)NCC2CCCO2)CC1 (stereo not drawn),26.7,32.9,-2.9,-3.4,62.6*,-5.0,13.0,9.9,9.8
O=C(C1CC1)N1CCN(c2ccc([N+](=O)[O-])cc2)CC1,3.1,-4.2,5.3,-209.8,53.0,-6.5,22.7,11.4,1.1
COc1ccccc1CNS(=O)(=O)c1c(C)[nH]c(C)c1C(=O)N1CCCC1,16.1,13.0,14.6,-19.8,21.1,-10.4,.,.,.
Cc1cc(C)nc(/N=C(\N)Nc2ccc(S(=O)(=O)O)cc2)n1,5.5,-9.5,7.3,-31.8,-9.9,8.2,.,.,.
COc1cc(/C=N/NC(=O)c2ccccc2O)ccc1OC(=O)CC1SC(=O)NC1=O (stereo not drawn),-35.5,-29.6,-28.0,-28.5,57.5*,-23.5,6.8,7.2,-48.4
CCOC(=O)c1c(NC(=O)c2ccccc2N(C)S(=O)(=O)c2ccccc2)sc2c1CCCC2,12.5,-0.7,-3.0,15.1,52.0,5.3,13.8,14.8,-35.1
Cc1cc(C(=O)NC2CCCc3c2cnn3-c2cccc(C)c2C)no1 (stereo not drawn),-23.0,4.3,-6.9,15.7,33.9,-15.8,.,.,.
Cc1cc(C(=O)COC(=O)c2ccc3c(c2)OCO3)c(C)n1Cc1cccs1,-39.6,5.5,-33.5,-55.5,19.4,7.8,.,.,.
CCOc1ccc(NC(=O)N2CCN(c3nc4ccccc4s3)CC2)cc1,7.4,9.1,-28.4,14.6,10.0,16.9,.,.,.
COC(=O)N/N=C/c1cn(CCOc2cccc(OC)c2)c2ccccc12,5.8,-22.5,-11.2,-3.1,6.3,5.9,.,.,.
Cc1ccc(Cn2cc(CN(C(C)(C)C)S(=O)(=O)c3ccccc3Br)nn2)cc1,.,-15.1,.,.,.,0.1,.,.,.
N#Cc1ccc(COC(=O)C2CCC(=O)N2)cc1 (stereo not drawn),13.9,0.9,-6.3,8.0,99.3*,2.0,10.0,2.5,-5.3
COc1ccc(OC)c(NC(=O)C2CCCN(S(=O)(=O)c3c(C)noc3C)C2)c1 (stereo not drawn),19.4,0.2,10.4,16.0,3.1,1.8,.,.,.
CCCn1c(N2CCN(C(=O)NCc3ccccc3)CC2)nc2ccccc21,20.5,-5.9,-16.8,1.5,56.6*,0.0,33.7,19.6,-89.8
COc1cc2c(cc1NC(=O)CSc1nnc(-c3cccc(Cl)c3)n1Cc1ccco1)oc1ccccc12,.,-14.7,.,.,.,-4.6,.,.,.
CC(C)(CO)NCC(O)Cn1cc(C=O)c2ccccc21 (stereo not drawn),4.1,-11.2,-14.6,-59.6,52.9,-27.6,19.6,7.0,1.2
CCN1C(=O)N(C(C)=O)[C@H]2C[C@H](C(=O)N3CCCC3)[C@H](C)[C@H](c3ccccc3)C[C@H]21,.,-45.5,.,.,.,14.7,.,.,.
O=C(N/N=C/c1c(O)ccc2ccccc12)c1cccc(C(F)(F)F)c1,73.9*,31.7,16.1,70.2*,59.8*,3.9,.,.,.
COc1ccc2c(c1)c(C)cc[n+]2Cc1ccccc1,11.0,11.7,18.5,-4.5,65.1*,10.2,66.6*,21.6,23.2
CC(=S)/C=C1\Sc2ccccc2N1C,-16.8,-0.6,9.5,8.0,12.9,-2.2,.,.,.
Cc1ccccc1NC(=O)CN1C(=O)CCSc2ccccc21,.,-19.7,.,.,.,-2.2,.,.,.
O=C(O)Cn1nnnc1SCC(=O)Nc1ccccc1F,13.1,-15.8,-13.0,-17.3,56.6*,0.9,32.5,-0.4,9.5
CCOC(=O)C1CCCN(C(=O)CCn2nc(-c3ccccc3)ccc2=O)C1 (stereo not drawn),17.2,2.5,-0.6,-21.2,56.3*,-2.8,26.0,14.8,-7.2
SMILES,NCOA3 inh,SRC2 inh,NR5A2 inv ag,NCOA1 inh,Gli-Sufu block,COUP-TFII inh,Gli antag conf,Gli cytotox,Wnt3a counter
Nc1c(C(=O)Nc2ccc3c(c2)OCCO3)nnn1Cc1ccc(Cl)cc1,-81.4,-46.6,-162.1,-91.8,-85.0,-25.8,.,.,.
O=C(OCc1ccccc1)N1CCC2CC1c1cc(NCCc3ccccc3)ccc12 (stereo not drawn),-18.2,-3.5,-5.8,-8.6,-13.9,0.9,.,.,.
COc1ccc(-c2nc(N)ncc2-c2csc(C)n2)c(O)c1,-13.1,-0.5,-54.2,-15.1,99.0*,3.9,23.4,3.1,21.2
CCN(CC)S(=O)(=O)c1cccc(C(=O)N/N=C/c2cccc(O)c2O)c1,28.6,33.6,-3.4,17.1,70.9*,-46.8,50.8*,47.8*,36.3*
O=c1cc(-c2ccc(O)cc2)oc2c1ccc1ccccc12,12.2,-24.4,-14.2,3.5,-22.5,5.2,.,.,.
CCC(=O)N1CCc2cc(S(=O)(=O)Nc3ccccc3C)ccc21,-22.8,17.7,11.7,-1.0,-3.4,-2.4,.,.,.
CCOC(=O)N1CCN(Cc2cc(Cl)c3cccnc3c2O)CC1,.,19.5,.,.,73.2*,17.2,.,.,.
c1ccc2c(c1)OCc1nccn1-2,.,-12.3,.,.,.,-6.8,.,.,.
Cc1ccc2c(c1)c(C)cc[n+]2Cc1ccccc1,33.3,-28.5,-0.6,-15.1,57.7*,6.5,60.3*,29.6*,13.0
Cc1ccc(N2CC(C(=O)Nc3nc4ccc(S(C)(=O)=O)cc4s3)CC2=O)cc1C (stereo not drawn),4.5,6.4,41.6,-2.2,50.8,8.0,18.6,13.4,-43.1
